This is a sample that favours compounds with a hit; in the whole collection about 6.9% have one here.
M1 agonist = M1 muscarinic receptor agonism; B-score at 10 µM; 64,000 tested, 3% active; CHO-M1 cells, Fluo-4 calcium fluorescence, agonist mode; active compounds read high;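 active = fluorescence rise, raw or as B-score row- and column-corrected plate score, outside the 99.7% band of its plate's samples, either direction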
FXIIa mix inh = blocks human factor XIIa in pooled compound mixtures; 62,000 tested, 0.2% active; inhibition, % at 5 µM; P00748; purified FXIIa, fluorogenic substrate;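 note: 0% = enzyme without compound and 100% = no enzyme blank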
FXIa mix inh = inhibitors of human coagulation factor XIa, pooled mixtures; purified FXIa, fluorogenic substrate; inhibition, % at 5 µM; 62,000 tested, 0.19% active; P03951; AID 680;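 note: each value is inhibition by a whole ten-compound pool holding the compound; 0% = enzyme with no mixture and 100% = wells lacking enzyme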
Her2 expr inh = inhibitors of human Her2 kinase expression. P04626. SKBR-3 HER2 protein level, AlphaScreen, 18-24 h; active compounds read low. HER2 level % of control, % at 10 µM. 65,000 tested, 0.69% active;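 active = HER2 level under 5% of the carrier-only control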;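 note: 100% = DMSO carrier and 0% = 500 nM PU-H71 HSP90 inhibitor; lower value means stronger loss of Her2 protein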
M1 antagonist = blocks the rat M1 muscarinic receptor response to acetylcholine; B-score at 10 µM; P08482; AID 628; CHO-M1 cells, Fluo-4 calcium, ACh EC80 antagonist mode; active compounds read low; 64,000 tested, 3.4% active;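 active = calcium fluorescence response, raw or row-and-column corrected B-score, differing from the plate sample mean either way at a set confidence level, mostly lower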
Target sequence (P08482 whole entry, looked up): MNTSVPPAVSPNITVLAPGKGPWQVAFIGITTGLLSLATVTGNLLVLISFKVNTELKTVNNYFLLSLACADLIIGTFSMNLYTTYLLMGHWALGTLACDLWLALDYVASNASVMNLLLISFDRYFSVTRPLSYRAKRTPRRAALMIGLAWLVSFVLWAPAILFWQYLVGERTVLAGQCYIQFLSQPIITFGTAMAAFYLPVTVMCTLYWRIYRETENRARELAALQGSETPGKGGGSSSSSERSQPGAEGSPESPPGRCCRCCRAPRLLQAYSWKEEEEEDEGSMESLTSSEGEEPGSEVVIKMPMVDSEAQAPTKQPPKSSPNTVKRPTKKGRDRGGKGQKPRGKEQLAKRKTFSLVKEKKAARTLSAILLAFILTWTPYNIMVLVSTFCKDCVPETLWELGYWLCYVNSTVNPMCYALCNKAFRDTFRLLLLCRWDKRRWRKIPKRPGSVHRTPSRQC
JNK3 blocker = blocks human JNK3 kinase activity. P53779. purified JNK3 kinase activity, HTS. inhibition, % at 8 µM. 60,000 tested, 0.61% active; in the data active = inhibition above about 17%;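 note: 0% = DMSO and 100% = reference inhibitor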
M1 antag confirm = M1 muscarinic receptor (rat) antagonism, confirmed; shares compounds with M1 antagonist; CHO-M1 cells, Fluo-4 calcium, ACh EC80 antagonism; active compounds read low; calcium response (max-min fluorescence) at 10 µM; 1,700 tested, 43% active; AID 677;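 active = calcium response below the same-plate mean of wells given acetylcholine alone at its 80%-effect dose, minus 3 SD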;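 note: raw fluorescence intensity difference in arbitrary instrument units and not normalized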
mGluR4 antag = selectivity test for M1 antagonists: human mGluR4 receptor; shares compounds with M1 antagonist; CHO-mGluR4 calcium flux, Fluo-4 fluorescence, glutamate EC80; active compounds read low; fluorescence response (max-min) at 10 µM; 1,700 tested, 0.9% active; AID 678;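 active = fluorescence response below the plate's average for near-maximal glutamate wells, less 3 SD of those wells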;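 note: raw unnormalized fluorescence span taken in the window right after glutamate addition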
Numbers without * were called inactive. Cut-off read from the data, not from the text of the source, unless noted: active = inhibition above about 20% (passing the limit was not always enough); inactive = the rest.

For CN1CCN(C2=C(Cl)C(=O)N(Cc3ccccc3)C2=O)CC1 the results were M1 agonist -0.303, FXIIa mix inh -15.6, FXIa mix inh 4.4, Her2 expr inh 141.2, M1 antagonist -5.64*, JNK3 blocker 0.8, M1 antag confirm 226* and mGluR4 antag 214.
Screening C=CCN1C(=O)C(O)(CC(=O)c2ccc(N)cc2)c2ccccc21 (stereo not given) returned M1 agonist -0.0317, FXIIa mix inh -2.5, FXIa mix inh 9.4, Her2 expr inh 113.6 and M1 antagonist 0.77.
Screening O=C(COC(=O)C12CC3CC(CC(O)(C3)C1)C2)NC(=O)NCc1ccco1 returned M1 agonist -0.35, FXIIa mix inh 3.2, FXIa mix inh 3.8, Her2 expr inh 123.8, M1 antagonist -17.1*, JNK3 blocker 7.4, M1 antag confirm 571* and mGluR4 antag 172.
`O=C(CN(c1ccccc1)S(=O)(=O)c1ccccc1)N1CCN(Cc2ccc3c(c2)OCO3)CC1` gave M1 agonist -0.0994, FXIIa mix inh 14.6, FXIa mix inh -4.9, Her2 expr inh 143.8, M1 antagonist -4.05*, JNK3 blocker -9.1, M1 antag confirm 436* and mGluR4 antag 242.
Screening O=C(Nc1ccccc1-c1ccccc1)NC1CCN(CC(=O)N2CCOCC2)CC1 returned M1 agonist 0.815, FXIIa mix inh -16.0, FXIa mix inh 0.7, Her2 expr inh 92.1, M1 antagonist -5.95*, JNK3 blocker 0.6, M1 antag confirm 323* and mGluR4 antag 242.
For O=C(Nc1ccc2c(c1)OCO2)C1CCN(S(=O)(=O)c2cccs2)CC1 the results were M1 agonist -0.143, FXIIa mix inh 10.1, FXIa mix inh 7.8, Her2 expr inh 119.5 and M1 antagonist 0.252.
Screening CCOC(=O)c1ccccc1NC1c2ccccc2C(=O)N1C1CCN(C(=O)OCC)CC1 (stereo not given) returned M1 agonist 0.509, FXIIa mix inh -0.1, FXIa mix inh 6.5, Her2 expr inh 94.5, M1 antagonist -1.57*, JNK3 blocker 0.1, M1 antag confirm 384* and mGluR4 antag 237.
`CC1CCCCN1CCCNC(=O)C1CCN(c2nc3ccccc3o2)CC1` (stereo not given) gave M1 agonist -0.385, FXIIa mix inh 3.7, FXIa mix inh 6.9, Her2 expr inh 98.4, M1 antagonist -4.1*, JNK3 blocker -9.3, M1 antag confirm 66.8* and mGluR4 antag 242.
CC(Sc1nnc(N)s1)c1ccccc1Cl (stereo not given) was read as M1 agonist -1.06, FXIIa mix inh 6.6, FXIa mix inh 4.1, Her2 expr inh 85.4, M1 antagonist -0.915 and JNK3 blocker -2.4.
CN(C)S(=O)(=O)c1cc(S(=O)(=O)N(C)C)c(Cl)cc1N was read as M1 agonist -0.255, FXIIa mix inh 6.4, FXIa mix inh 5.9, Her2 expr inh 95.8, M1 antagonist -0.00854 and JNK3 blocker 2.0.
For CN1CCN(S(=O)(=O)c2ccc(N(C)Cc3cccs3)nc2)CC1 the results were M1 agonist -0.413, FXIIa mix inh 8.7, FXIa mix inh 4.6, Her2 expr inh 76.1, M1 antagonist -0.0675 and JNK3 blocker 0.5.
Screening CSc1nsc(SC)c1NC(=O)OCC1CCCO1 (stereo not given) returned FXIIa mix inh -21.3, FXIa mix inh 4.2, Her2 expr inh 83.3 and JNK3 blocker 7.8.
For OC(C#CCN1CCCCC1)c1ccccc1 (stereo not given) the results were M1 agonist 0.132, FXIIa mix inh 8.2, FXIa mix inh 5.7, Her2 expr inh 110.3, M1 antagonist -2.63*, JNK3 blocker 0.5, M1 antag confirm 432 and mGluR4 antag 185.
`O=C(CCNC(=O)c1ccc(Br)o1)NCc1ccccn1` gave M1 agonist 0.0742, FXIIa mix inh 1.0, FXIa mix inh 2.0, Her2 expr inh 90.1, M1 antagonist -7.67*, JNK3 blocker 0.1, M1 antag confirm 648 and mGluR4 antag 144*.
C=CCNC(=O)C(C#N)c1nc2ccccc2nc1N1CCCCCC1 (stereo not given) was read as M1 agonist 1.58, FXIIa mix inh 4.2, FXIa mix inh 3.8, Her2 expr inh 86.6, M1 antagonist -2.76*, JNK3 blocker 5.8, M1 antag confirm 603 and mGluR4 antag 274.
Screening CCCn1c2c(c(O)c(C(=O)Nc3ccccc3)c1=O)CCCC2 returned M1 agonist 0.273, FXIIa mix inh -22.3, FXIa mix inh 3.9, Her2 expr inh 106.0, M1 antagonist -0.149 and JNK3 blocker -4.5.
`CCCCNS(=O)(=O)c1ccc2nc(SCC(=O)Nc3sccc3C#N)[nH]c2c1` gave M1 agonist 0.58, FXIIa mix inh 6.5, FXIa mix inh 5.3, Her2 expr inh 58.5, M1 antagonist -3.09*, JNK3 blocker 8.6, M1 antag confirm 523 and mGluR4 antag 204.
Screening Cc1ccc(C)c(Cn2nnc3c(=O)[nH]c(C(=O)NCc4ccco4)nc32)c1 returned M1 agonist -0.833, FXIIa mix inh 4.5, FXIa mix inh -19.0, Her2 expr inh 65.1, M1 antagonist -2.45*, JNK3 blocker -2.2, M1 antag confirm 560 and mGluR4 antag 251.
Screening CCC(=O)Nc1cc(Cl)ccc1N1CCN(C(=O)CC)CC1 returned M1 agonist 0.0105, FXIIa mix inh 2.9, FXIa mix inh 7.4, Her2 expr inh 133.0, M1 antagonist -4.85*, JNK3 blocker 3.4, M1 antag confirm 692 and mGluR4 antag 294.
For O=C(Nc1ccccc1Cl)c1cc(S(=O)(=O)N2CCCC(C(=O)O)C2)ccc1F (stereo not given) the results were M1 agonist -0.0867, FXIIa mix inh -17.7, FXIa mix inh 6.8, Her2 expr inh 101.1, M1 antagonist -3.48*, M1 antag confirm 529* and mGluR4 antag 248.
`Cc1ccc2ccc(S(=O)(=O)n3nc(C)cc3C)cc2c1` gave M1 agonist -1.28, FXIIa mix inh -17.6, FXIa mix inh 2.8, Her2 expr inh 88.6, M1 antagonist -1.97*, JNK3 blocker 1.3, M1 antag confirm 443* and mGluR4 antag 269.
For CC(=O)c1ccc(NC(=O)c2noc3c2CCCCC3)cc1 the results were M1 agonist 0.252, FXIIa mix inh 5.1, FXIa mix inh -0.8, Her2 expr inh 88.4, M1 antagonist -0.215 and JNK3 blocker 4.3.
`O=C(COC(=O)CCNS(=O)(=O)c1ccc(Cl)cc1)NCc1ccco1` gave M1 agonist 1.42, FXIIa mix inh 12.3, FXIa mix inh 3.9, Her2 expr inh 97.1, M1 antagonist -2.82*, JNK3 blocker -2.4, M1 antag confirm 612 and mGluR4 antag 240.

Assay outcomes from PubChem BioAssay.
